# Measured values taken from PubChem BioAssay (EPA / NIEHS).
# Inconclusive results are not listed. Active and inactive are the calls of the source. How the source made its calls, unless noted: active means hit-call score of the fitted dose curve at least 0.9, where 1 is the maximum; inactive means score below 0.9.
# Tests used:
# [1] = target: Cellular tumor antigen p53 (Homo sapiens) (UniProt P04637); test: TOX21_p53_BLA_p2_ratio: Tox21 HCT-116 p53 Agonism Beta-lactamase Assay, Ratio, Phase 2 (AID 2283592; active means hit-call score of the fitted dose curve at least 0.9, where 1 is the maximum)
# Method in brief: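 Ratio endpoint: beta-lactamase cleavage of CCF4-AM, blue (460 nm) over green (530 nm). HCT116 reporter line; 16 h treatment, 37C; substrate 2 h RT.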
# [2] = TOX21_p53_BLA_p3_viability: Viability Assessment in the Tox21 HCT-116 p53 Agonism Beta-lactamase Assay, Phase 3 (AID 2283593; active means hit-call score of the fitted dose curve at least 0.9, where 1 is the maximum;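 further: cells exposed to compound for 16 h before reading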)
# Method in brief: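 HCT-116 cells (4000/well) rested 5 h at 37C, then got DMSO compounds by pin tool (217-fold dilution) for 16 h at 37C, 5% CO2. After the bla read, CellTiter-Glo was added and luminescence read at 30 min, room temperature.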
# [3] = target: Cellular tumor antigen p53 (Homo sapiens) (UniProt P04637); test: TOX21_p53_BLA_p3_ratio: Tox21 HCT-116 p53 Agonism Beta-lactamase Assay, Ratio, Phase 3 (AID 2283596; active means hit-call score of the fitted dose curve at least 0.9, where 1 is the maximum)
# Method in brief: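 Cells were seeded at 4000/well, rested 5 h at 37C, then dosed with DMSO compound solutions (217-fold dilution) for 16 h. CCF4-AM substrate was loaded for 2 h at room temperature, and the 460/530 nm emission ratio was fitted for gain of signal versus DMSO.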
# [4] = TOX21_p53_BLA_p4_viability: Viability Assessment in the Tox21 HCT-116 p53 Agonism Beta-lactamase Assay, Phase 4 (AID 2283597; active means hit-call score of the fitted dose curve at least 0.9, where 1 is the maximum;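 further: hits lower the luminescence signal meaning cytotoxicity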)
# Method in brief: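 Cytotoxicity was inferred from loss of CellTiter-Glo luminescence. HCT116 cells had been dosed with compounds after 5 h plating, incubated 16 h at 37C and 5% CO2, and exposed to the CCF4-AM substrate for 2 h.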
# [5] = target: Cellular tumor antigen p53 (Homo sapiens) (UniProt P04637); test: TOX21_p53_BLA_p5_ratio: Tox21 HCT-116 p53 Agonism Beta-lactamase Assay, Ratio, Phase 5 (AID 2283599; active means hit-call score of the fitted dose curve at least 0.9, where 1 is the maximum)
# Method in brief: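 HCT-116 cells carrying a p53-inducible beta-lactamase reporter were seeded at 4000 cells/well and dosed after 5 h with compound in DMSO (217-fold dilution). After 16 h at 37C, CCF4-AM substrate was added for 2 h, and the 460/530 nm emission ratio was scored as gain-of-signal versus DMSO.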
# [6] = target: Cellular tumor antigen p53 (Homo sapiens) (UniProt P04637); test: TOX21_p53_BLA_p4_ratio: Tox21 HCT-116 p53 Agonism Beta-lactamase Assay, Ratio, Phase 4 (AID 2283601; active means hit-call score of the fitted dose curve at least 0.9, where 1 is the maximum)
# Method in brief: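 HCT116 cells carrying an inducible beta-lactamase reporter were plated at 4000 cells/well, rested 5 h, then exposed to compounds in DMSO (217-fold dilution) for 16 h at 37C. CCF4-AM substrate was loaded 2 h at room temperature; 460/530 nm emission ratio scored gain-of-signal versus DMSO.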
# [7] = CCTE_Shafer_MEA_dev_firing_rate_mean: CCTE's Neural Network Formation Assay for Mean Firing Rate, Shafer Lab (AID 2284031)
# Method in brief: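 Spike frequency (spikes/recording length, averaged over active electrodes) was recorded on days 5, 7, 9 and 12 and collapsed to AUC; rat cortical cultures received compound continuously over 12 days of network development.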
# [8] = CCTE_Shafer_MEA_dev_per_burst_spike_percent: CCTE's Neural Network Formation Assay for Percent of Spikes in a Burst, Shafer Lab (AID 2284032)
# Method in brief: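 Value is trapezoidal AUC over recordings on days 5, 7, 9 and 12 of the well-mean fraction of spikes falling in single-electrode bursts; rat cortical cultures exposed continuously from plating, treatment renewed DIV 5 and 9, fitted downward against DMSO.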
# [9] = CCTE_Shafer_MEA_dev_active_electrodes_number: CCTE's Neural Network Formation Assay for Number of Active Electrodes, Shafer Lab (AID 2284040; active means hit-call score of the fitted dose curve at least 0.9, where 1 is the maximum;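 further: potency for loss of active electrodes versus DMSO so lower counts are hits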)
# Method in brief: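 Counts electrodes per well firing at least 5 spikes/min, recorded on days 5, 7, 9 and 12 in rat cortical cultures dosed continuously from plating (treatment refreshed DIV 5, 9). Value is the area under the curve over recordings, fitted downward relative to DMSO.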
# [10] = CCTE_Shafer_MEA_dev_burst_rate: CCTE's Neural Network Formation Assay for Burst Rate, Shafer Lab (AID 2284042)
# Method in brief: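 Primary rat cortical neurons on PEI-coated 48-well MEA plates (laminin added with cells at plating) (16 electrodes/well), exposed from plating to day 12, dosing renewed at DIV 5 and 9. Burst rate averaged over active electrodes, recorded DIV 5, 7, 9, 12, summarized as AUC; loss versus DMSO.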
# [11] = CCTE_Shafer_MEA_dev_bursting_electrodes_number: CCTE's Neural Network Formation Assay for Number of Bursting Electrodes, Shafer Lab (AID 2284043; active means hit-call score of the fitted dose curve at least 0.9, where 1 is the maximum;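 further: potency is for loss of bursting electrodes relative to DMSO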)
# Method in brief: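 Counted: electrodes with burst rate ≥1 per 2 min in each well. Cells: primary rat cortex, 1.5 x 10^5/well, on 16-electrode MEA wells. Exposure: DIV 0–12, compound renewed DIV 5 and 9. Recording days 5, 7, 9, 12; AUC vs DMSO baseline.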
# [12] = CCTE_Shafer_MEA_dev_per_burst_interspike_interval: CCTE's Neural Network Formation Assay for Burst Interspike Interval, Shafer Lab (AID 2284044)
# Method in brief: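 Rat cortical primary cultures, 16 electrodes/well; compound from plating, renewed with full media change DIV 5 and 9. Spikes via adaptive detector; per-burst ISI well-mean over active bursting electrodes; AUC of DIV 5/7/9/12 recordings; loss-direction fit vs DMSO.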
# [13] = CCTE_Shafer_MEA_dev_burst_duration_mean: CCTE's Neural Network Formation Assay for Mean Burst Duration, Shafer Lab (AID 2284045)
# Method in brief: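 Network-formation assay in primary rat cortical neurons; treatment spans twelve days of development. Mean burst duration per well is integrated by trapezoidal AUC and fitted in the loss-of-signal direction against DMSO baseline.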
# [14] = CCTE_Shafer_MEA_dev_interburst_interval_mean: CCTE's Neural Network Formation Assay for Mean Interburst Interval, Shafer Lab (AID 2284046);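 further: well-mean interburst interval of bursting electrodes as AUC over four recording days; curve fitted for decrease in interburst interval relative to DMSO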
# Method in brief: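 Recordings on days 5, 7, 9 and 12 give well-mean interburst interval across actively bursting electrodes, summarized as area under the curve. Cultures: rat cortical neurons, continuous exposure from day 0, compound renewed at feeds; decrease analyzed versus DMSO.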
# [15] = CCTE_Shafer_MEA_dev_inter_network_spike_interval_mean: CCTE's Neural Network Formation Assay for Mean Inter-network Spike Interval, Shafer Lab (AID 2284047)
# Method in brief: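 Primary rat cortical neurons on 16-electrode MEA wells, exposed from plating day 0 through DIV 12, compound renewed at DIV 5 and 9 media changes. Mean interval between network-spike peaks recorded DIV 5, 7, 9, 12; collapsed as trapezoidal AUC, fitted downward versus DMSO.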
# [16] = CCTE_Shafer_MEA_dev_network_spike_number: CCTE's Neural Network Formation Assay for Number of Network Spikes, Shafer Lab (AID 2284048);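 further: synchronized bursts across electrodes counted on days 5 7 9 12 and integrated as AUC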
# Method in brief: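 Extracellular recordings from 16-electrode wells track network formation in rat cortical cultures under continuous treatment from plating. The endpoint is network spike number, expressed as AUC across DIV 5–12 relative to DMSO vehicle.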
# [17] = CCTE_Shafer_MEA_dev_network_spike_peak: CCTE's Neural Network Formation Assay for Mean Number of Electrodes in Network Spike, Shafer Lab (AID 2284049);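 further: fitted for loss of signal meaning fewer electrodes in network spikes than DMSO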
# Method in brief: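 Continuous 12-day exposure of rat cortical cultures, starting at plating, on MEA plates. Endpoint: electrodes participating in network-spike peaks, AUC across DIV 5–12, DMSO as negative control.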
# [18] = CCTE_Shafer_MEA_dev_spike_duration_mean: CCTE's Neural Network Formation Assay for Mean Spike Duration, Shafer Lab (AID 2284051);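 further: mean network spike duration pooled as area under curve over DIV 5 to 12 recordings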
# Method in brief: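 Primary rat cortical neurons on 16-electrode MEA wells (PEI-coated, laminin in plating drop), exposed from plating through DIV 12 with compound renewed at DIV 5 and 9. Mean network-spike duration recorded DIV 5, 7, 9, 12; trapezoidal AUC across days, DMSO baseline.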
# [19] = CCTE_Shafer_MEA_dev_network_spike_duration_std: CCTE's Neural Network Formation Assay for Standard Deviation of Network Spike Duration, Shafer Lab (AID 2284052);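 further: area under curve of spike duration SD across recording days 5 to 12; hits are decreases in network spike duration SD versus DMSO vehicle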
# Method in brief: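 Primary rat cortical neurons on PEI-coated 16-electrode MEA wells, exposed from plating day 0 through day 12 with compound renewed at DIV 5 and 9. Network spike duration SD recorded on days 5, 7, 9, 12, collapsed as trapezoidal AUC; loss-of-signal fit versus DMSO.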
# [20] = CCTE_Shafer_MEA_dev_per_network_spike_spike_number_mean: CCTE's Neural Network Formation Assay for Mean Number of Spikes in a Network Spike, Shafer Lab (AID 2284053)
# Method in brief: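 Primary rat cortical neurons on 48-well, 16-electrode MEA plates were exposed from plating to DIV 12, with dosing renewed on DIV 5 and 9. Spikes per network spike (0.05 s peak window) were recorded on DIV 5, 7, 9 and 12 and collapsed as trapezoidal AUC versus DMSO.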
# [21] = CCTE_Shafer_MEA_dev_per_network_spike_spike_percent: CCTE's Neural Network Formation Assay for Percent of Spikes in a Network Spike, Shafer Lab (AID 2284054)
# Method in brief: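 Developing networks of rat cortical neurons are dosed at day 0 and recorded extracellularly four times up to day 12. The endpoint is the area under the curve of percent spikes in network spikes, fitted in the negative direction relative to DMSO.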
# [22] = CCTE_Shafer_MEA_dev_LDH: CCTE's Lactate Dehydrogenase Assay for Cytotoxicity in the Neural Network Formation Assay, Shafer Lab (AID 2284068; active means hit-call score of the fitted dose curve at least 0.9, where 1 is the maximum;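 further: exposure for twelve days from plating with re-dosing on DIV 5 and 9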)
# Method in brief: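 Primary rat cortical neurons were plated on PEI/laminin MEA plates and exposed from day 0 for twelve days, with compound renewed at DIV 5 and 9. Cytotoxicity was determined by spectrophotometric LDH assay relative to DMSO.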
# [23] = UKN2_HCS_IMR90_neural_migration: University of Konstanz (UKN) Leist Lab Neural Crest Cell Migration Assay in human induced IMR90 Pluripotent Stem Cells (UKN2) (AID 2284204); details: actives raise or lower the signal
# Method in brief: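 Using a 96-well stopper format with PLO/laminin/fibronectin coating, neural crest cells from iPSC migrate in cytokine-supplemented N2-S medium; after 24 h, chemicals are applied for a further 24 h, then cells are imaged after dye staining.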
# [24] = IUF_NPC1b_proliferation_BrdU_72hr: Leibniz Research Institute for Environmental Medicine (IUF) 72-hour Neural Progenitor Cell Bromodeoxyuridine (BrdU) Proliferation Assay (NPC1b) (AID 2284207)
# Method in brief: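 Neural progenitor spheres of human fetal origin are treated for three days; BrdU added for the last 16 h is quantified by luminescence ELISA, with DMSO as baseline and EGF/FGF omission as positive control.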
# [25] = IUF_NPC1a_proliferation_area_72hr: Leibniz Research Institute for Environmental Medicine (IUF) 72-hour Neural Progenitor Cell Proliferation Area Assay (NPC1a) (AID 2284208)
# Method in brief: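 Read-out: increase in sphere area over 72 h by automated phase-contrast imaging, fitted in positive direction versus DMSO baseline. One hNPC sphere (0.25-0.35 mm) per well in EGF/FGF medium; growth-factor withdrawal served as positive control.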
# [26] = IUF_NPC1_viability_72hr: Viability Assessment at 72 hours in the Leibniz Research Institute for Environmental Medicine (IUF) Neural Progenitor Cell Proliferation Assay (NPC1) (AID 2284209)
# Method in brief: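 Viability was measured by resazurin-to-resorufin fluorescence (alamar blue) after 72 h of continuous exposure without compound renewal. Each well held one hNPC sphere (gestational week 16-19 fetal cortex, 0.25-0.35 mm) cultured in EGF/FGF proliferation medium at 37C and pH 7.2-7.6.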
# Sequence of Cellular tumor antigen p53 (Homo sapiens) (P04637 whole entry, looked up): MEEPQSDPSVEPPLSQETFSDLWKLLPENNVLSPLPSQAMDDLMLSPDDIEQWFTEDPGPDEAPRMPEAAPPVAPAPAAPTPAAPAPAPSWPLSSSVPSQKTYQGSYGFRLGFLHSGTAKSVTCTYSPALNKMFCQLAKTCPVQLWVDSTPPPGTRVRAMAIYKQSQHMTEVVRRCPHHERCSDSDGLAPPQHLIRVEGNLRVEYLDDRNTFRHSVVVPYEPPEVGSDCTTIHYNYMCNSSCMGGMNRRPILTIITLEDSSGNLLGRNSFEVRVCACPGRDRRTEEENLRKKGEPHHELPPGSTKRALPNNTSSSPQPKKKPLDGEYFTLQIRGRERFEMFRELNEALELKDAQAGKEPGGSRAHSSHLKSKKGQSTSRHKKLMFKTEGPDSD
smiles,measurement,setting,value
[Cl-].[Cl-].[NH2-].[NH2-].[Pt+4],outcome,[1],inactive
same,outcome,[2],inactive
same,outcome,[3],inactive
same,outcome,[4],inactive
same,outcome,[5],inactive
same,outcome,[6],inactive
same,outcome,[7],inactive
same,outcome,[8],inactive
same,AC50,[9],10.4 µM (active)
same,outcome,[10],inactive
same,AC50,[11],5.08 µM (active)
same,outcome,[12],inactive
same,outcome,[13],inactive
same,outcome,[14],inactive
same,outcome,[15],inactive
same,outcome,[16],inactive
same,AC50,[17],9.92 µM (active)
same,outcome,[18],inactive
same,outcome,[19],inactive
same,outcome,[20],inactive
same,outcome,[21],inactive
same,AC50,[22],81 µM (active)
same,outcome,[23],inactive
same,AC50,[24],5.68 µM (active)
same,AC50,[25],34.9 µM (active)
same,outcome,[26],inactive
